# This is a sample that favours compounds with a hit; in the whole collection about 4.1% have one here.
# ssDAF-12 act: activators of S. stercoralis DAF-12 nuclear receptor; HEK293 ssDAF-12/GRIP1 lit1-tk-luc reporter, luminescence; % of 3 µM dafachronic acid response; activation, % at 6.8 µM; 370,000 compounds, 1% hits; AID 652126;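 active = activation above the mean over all tested compounds plus 3 SD, cut at about 0.9% in these data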
# DAX1 inh-1: inhibitors of DAX1 repression of SF-1 activated StAR promoter; HEK293T StAR-luciferase reporter, SF-1/DAX-1 repression relief; 370,000 compounds, 1.1% hits; AID 652010; inhibition, % at 6.8 µM;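 active = inhibition above the mean over all tested compounds plus 3 SD, cut at about 3.6% in these data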;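 also: higher inhibition means more luminescence from relief of DAX-1 repression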
# hcDAF-12 act: activates DAF-12 receptor from parasite H. contortus; HEK293 hcDAF-12 lit1-tk-luc reporter, luminescence; 0% DMSO, 100% Δ7-dafachronic acid; activation, % at 6.8 µM; 370,000 compounds, 1.4% hits;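 active = activation above the mean of all tested compounds plus 3 SD, cut at about 5.5% in these data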
# hgDAF-12 ag: activates the H. glycines DAF-12 receptor ligand-binding domain; 370,000 compounds, 1.8% hits; AID 687014; HEK293 GAL4-hgDAF12 UAS-luciferase reporter, agonist luminescence; normalized to butyrate control; activation, % at 6.8 µM;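 active = activation above a cutoff set at the mean of all screened compounds plus 3 SD, cut at about 10% in these data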
# DAX1 inh-2: inhibitors of human orphan nuclear receptor DAX1 (NR0B1) | P51843 | HEK293 Gal4-DAX1 luciferase reporter, luminescence | inhibition, % at 6.75 µM | 340,000 compounds, 0.99% hits;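 active = inhibition above the mean over all tested compounds plus 3 SD, cut at about 4.2% in these data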;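 also: inhibition shows as a rise in luminescence from relieved DAX1 repression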
# Target sequence (P51843 207-470 limits assumed): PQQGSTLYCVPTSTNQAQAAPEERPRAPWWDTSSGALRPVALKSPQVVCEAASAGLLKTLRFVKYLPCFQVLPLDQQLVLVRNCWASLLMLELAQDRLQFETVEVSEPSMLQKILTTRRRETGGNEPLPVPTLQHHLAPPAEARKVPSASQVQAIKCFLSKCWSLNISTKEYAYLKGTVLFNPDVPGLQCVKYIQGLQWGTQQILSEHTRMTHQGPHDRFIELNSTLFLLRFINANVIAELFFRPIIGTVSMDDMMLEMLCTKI
# A number is an active result; n = inactive; x = not tested or not shown; ! = not active in a repeat.
SMILES,ssDAF-12 act,DAX1 inh-1,hcDAF-12 act,hgDAF-12 ag,DAX1 inh-2
COc1ccc(C(=O)c2[nH]c(N)c(C(=O)NCCc3c[nH]c4ccccc34)c2-c2ccc(Cl)cc2)cc1,1.9,n,n,n,x
CCCCOc1ccc(CC(=O)NCC(=O)O)cc1,n,n,n,n,4.9
COc1ccc2c(CC(=O)Nc3nc(C)cs3)coc2c1,n,n,n,n,n
COCO[C@@H]1CC(CO)=C[C@H]2OCO[C@H]21,n,x,n,n,x
O=C(NN=C1CCCCCCCCCCC1)c1cccnc1,n,n,n,n,n
COc1ccc(Cc2c(-c3ccc(F)cc3)nc3c4ccccc4ccn23)c(C)c1,n,n,6.0,n,x
O=C(CSc1nc2ccccc2c(=O)n1-c1ccc(Cl)cc1)NNC(=S)Nc1ccccc1,n,n,n,n,x
CCc1ccc(Oc2cc(C)nc(N)n2)cc1,n,n,n,11,n
c1csc(-c2nc3ccccc3[nH]2)c1,n,n,n,n,n
CCOC(=O)c1ccc(NC(=S)Nc2ccccc2)cc1,1.2,n,n,n,n
CCOc1ccccc1NC(=O)C(OC(=O)C1CC1)c1ccccc1 (stereo unspecified),n,n,n,n,n
O=C(Nc1ccccc1)C1COc2ccccc2O1 (stereo unspecified),n,n,n,n,n
CCN(CC)Cc1c(C(=O)N/N=C/c2ccccn2)nnn1-c1nonc1N,n,n,n,n,n
Cc1ccc(-c2nc(N)s[n+]2-c2ccccc2)cc1,n,n,n,n,n
COc1ccc(/C=C/C(=O)c2cc(Cl)ccc2O)c(OC)c1,n,n,n,n,n
Cc1ccc(-c2cc(C(=O)NN=Cc3ccc(-c4ccccc4)cc3)[nH]n2)cc1,n,n,n,n,x
O=S1(=O)N=C(Nc2nc3c(s2)CCCC3)c2ccccc21,n,n,n,11.0,n
CCn1nc(C(=O)OCC(=O)Nc2nc(-c3ccc(OC)cc3)cs2)c2ccccc2c1=O,n,n,n,10.5,n
CC(=O)N(C)c1ccc(NC(=O)c2ccco2)cc1,n,3.8,n,n,n
COc1ccc(CN2C(=O)c3cccnc3C2=O)cc1S(=O)(=O)N1CC(C)CC(C)C1 (stereo unspecified),n,n,n,n,n
CC(=O)OC(C(=O)Nc1nccs1)c1ccccc1 (stereo unspecified),n,n,n,n,n
Cc1cccc(C2=NN(c3ccccc3)[C@@H](C(=O)N3CCOC3=O)[C@@H]2c2ccccc2)c1,n,3.7,n,n,n
CN(C)c1ccc(/C=N/NC(=O)c2ccccn2)cc1,1.3,n,n,12,n
C[C@@H]1CN([C@@H](C)CO)C(=O)c2cc(-c3cccnc3)cnc2O[C@H]1CN(C)C(=O)c1cccc(F)c1,n,n,n,n,6.5
O=C(C1CCCN(S(=O)(=O)c2ccccc2[N+](=O)[O-])C1)N1CCN(Cc2ccccc2)CC1 (stereo unspecified),n,n,n,n,x
SMILES,ssDAF-12 act,DAX1 inh-1,hcDAF-12 act,hgDAF-12 ag,DAX1 inh-2
N#Cc1ccc(Cn2ccc3ccc(-c4ccc5ccn(C(=O)C6CCCCC6)c5c4)cc32)cc1,n,n,n,n,x
Clc1ccc(-c2nc3c4ccccc4ccn3c2Cc2ccccc2)cc1,n,n,n,n,n
O=C(c1cc(-c2cccc(O)c2)on1)N1CCCC1,n,n,n,13.1,n
COc1ccccc1NC(=O)CSc1nnc(-c2ccccc2)o1,n,5.4,n,11,5.2
CCCCc1cccc2[nH]cc(C)c12,n,n,n,n,x
O=C(CSc1ccccc1)Nc1ccc2c(c1)OCO2,n,n,n,13,n
CN(C)c1ccc(/C=C(/NC(=O)c2ccccc2)C(=O)N/N=C/c2ccc([N+](=O)[O-])c(O)c2)cc1,n,n,n,12,n
COC(=O)C[C@H]1CC[C@H]2[C@H](COc3ccc(NS(=O)(=O)c4ccccc4C)cc3C(=O)N2C)O1,n,n,n,n,x
O=C(OC12CCCN(C1)/C(=C/c1ccc(Cl)cc1)C2)c1ccccc1 (stereo unspecified),n,n,n,n,x
Cc1scc(C(=O)N/N=C/c2ccc(OC(C)C)cc2)c1C,n,n,n,n,n
CC(=O)c1ccc(NC(=O)C2Cc3ccccc3CN2C(=O)c2ccccc2)cc1 (stereo unspecified),n,n,6.0,n,n
Cc1nn(CCC(=O)NNC(=O)Nc2ccc(F)cc2)c(C)c1[N+](=O)[O-],n,n,n,n,x
CC(=O)N/N=C\c1ccccc1OC/C=C/c1ccccc1,n,n,n,n,n
Cc1ccc2c(nc3s/c(=C/c4cccs4)c(=O)n32)c1C,n,n,6.2,n,n
CC(OC(=O)c1ccc(O)cc1)C(=O)Nc1nc(-c2ccccc2)cs1 (stereo unspecified),n,n,n,n,n
O=C(NNC(=O)c1ccccn1)c1ccc(OC(F)F)cc1,n,n,n,n,n
OCC(O)CNC(=S)NC1CCCCC1 (stereo unspecified),n,n,n,n,4.9
O=CNC(n1cnc2c(N3CCOCC3)ncnc21)C(Cl)(Cl)Cl (stereo unspecified),n,n,n,n,10.0
COc1cc(Cl)ccc1OCc1cc(C(=O)N(C)Cc2nnc(C)o2)no1,n,n,n,n,n
O=C(NCc1ccncc1)c1cncc(Br)c1,n,n,n,n,4.4
Cc1cc(NC(=O)CCC(=O)N(CC(=O)NCC2CCCO2)c2ccc(F)c(Cl)c2)no1 (stereo unspecified),n,n,n,n,4.2
Cc1cc(-c2nc3ccccc3o2)c2ccccc2n1,1.2,n,n,n,n
CC1=C(C(=O)c2ccccc2)C(c2ccc(O)cc2)NC(=S)N1 (stereo unspecified),n,n,n,n,4.4
COC(=O)[C@]12C[C@H](CC(=O)NCCCCc3ccccc3)C(=O)N(CCc3ccc(OC)c(OC)c3)C1=C[C@H](C(C)(C)C)O[C@@H]2C,n,n,n,n,x
COc1cccc2c1OCC(C(=O)Nc1nccs1)=C2,n,n,n,12.9,n
SMILES,ssDAF-12 act,DAX1 inh-1,hcDAF-12 act,hgDAF-12 ag,DAX1 inh-2
CC(CN1CCOCC1)OC(=O)c1ccc2c(c1)OCCO2 (stereo unspecified),n,n,n,11,n
Cc1ccccc1S(=O)(=O)Oc1cccc2c(O)cccc12,n,n,n,n,n
O=C(c1cc(-c2ccc(Cl)c(Cl)c2)on1)N1CCOCC1,n,n,n,n,n
CC(C)CNc1cccc2c1S(=O)(=O)N(Cc1cn(Cc3ccc(F)cc3)nn1)Cc1ccccc1O2,n,n,n,n,x
N#CC1(NC(=O)CSc2nc3ccccc3s2)CCCCC1,n,n,n,n,n
N#Cc1ccccc1OCC(=O)Nc1ccc2c(c1)OCCO2,n,4.1,6.5,11.7,n
S=C(Nc1ccc(Br)cc1Cl)N1CCCC1,n,4.1,n,n,n
COc1ccccc1C(=O)NC1CCCCN(Cc2cccc(Cl)c2)C1=O (stereo unspecified),n,n,n,n,x
CC(=O)Nc1nc(C)c(-c2csc(Nc3ccccn3)n2)s1,n,n,n,10!,n
CC(=O)Nc1ccccc1P(=O)(c1ccccc1)c1ccccc1OC(C)=O (stereo unspecified),n,n,n,n,4.5
CCOc1ccc(C(=O)Nc2c(C(=O)N3CCC(N4CCCCC4)CC3)oc3ccccc23)cc1,n,4.0,n,n,n
CC1(C)CC(=O)c2cnc(N3CCc4ccccc43)nc2C1,n,n,6.4,n,n

# Source: PubChem (The Scripps Research Institute Molecular Screening Center)
